Data as given in PubChem BioAssay AID1159580 (chemical genetic matrix, 2015).
About 2,000 (36%) of roughly 5,500 compounds were called active. Another 18% or so got no clear call; they are omitted. Cut-off read from the data, not from the text of the source: active = normalized growth mostly below about 0.91 (no sharp cut-off); inconclusive = no clear call, values can overlap the other calls; inactive = mostly above about 0.92. This is one part of the list.

Assay: chemical genetic growth profiling, strain panel (AID 1159580);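 note: tested at 20 µM; growth read once vehicle control cultures reached saturation at 30 °C; 1 = growth at the plate median or of vehicle wells; lower values mean less growth of the strain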
Conditions: growth OD

Measured: normalized growth

COc1cc(CNC(=O)CCCC/C=C/C(C)C)ccc1O
inactive: S. cerevisiae deletion strains, locus YJR043C, strain POL32, stronger effect = lower value 1 | S. cerevisiae deletion strains, locus YJR066W, strain TOR1, stronger effect = lower value 0.95 | S. cerevisiae deletion strains, locus YKL009W, strain mrt4, stronger effect = lower value 0.926 | S. cerevisiae deletion strains, locus YKL068W, stronger effect = lower value 1.01 | S. cerevisiae deletion strains, locus YKL085W, strain MDH1 (second series), stronger effect = lower value 1 | S. cerevisiae deletion strains, locus YKL085W, strain MDH1, stronger effect = lower value 1 | S. cerevisiae deletion strains, locus YKL160W, strain elf1, stronger effect = lower value 0.97 | S. cerevisiae deletion strains, locus YKL190W, strain CNB1, stronger effect = lower value 0.998 | S. cerevisiae deletion strains, locus YKR001C, strain vps1, stronger effect = lower value 0.997 | S. cerevisiae deletion strains, locus YKR026C, strain gcn3, stronger effect = lower value 0.97 | S. cerevisiae deletion strains, locus YKR091W, strain srl3, stronger effect = lower value 0.981 | S. cerevisiae deletion strains, locus YLL001W, strain dnm1, stronger effect = lower value 0.955 | S. cerevisiae deletion strains, locus YLL026W, stronger effect = lower value 0.987 | S. cerevisiae deletion strains, locus YLL041C, strain sdh2, stronger effect = lower value 0.987 | S. cerevisiae deletion strains, locus YLR027C, strain aat2, stronger effect = lower value 0.975 | S. cerevisiae deletion strains, locus YLR039C, strain RIC1, stronger effect = lower value 1.07 | S. cerevisiae deletion strains, locus YLR058C, strain SHM2, stronger effect = lower value 1.02 | S. cerevisiae deletion strains, locus YLR102C, strain apc9, stronger effect = lower value 0.986 | S. cerevisiae deletion strains, locus YLR113W, strain HOG1, stronger effect = lower value 1.02 | S. cerevisiae deletion strains, locus YLR221C, strain rsa3, stronger effect = lower value 0.978 | S. cerevisiae deletion strains, locus YLR258W, strain gsy2, stronger effect = lower value 0.986 | S. cerevisiae deletion strains, locus YLR262C, strain YPT6 (second series), stronger effect = lower value 0.966 | S. cerevisiae deletion strains, locus YLR262C, strain YPT6, stronger effect = lower value 1.11 | S. cerevisiae deletion strains, locus YLR268W, strain sec22, stronger effect = lower value 0.967 | S. cerevisiae deletion strains, locus YLR320W, strain mms22, stronger effect = lower value 0.995 | S. cerevisiae deletion strains, locus YLR330W, strain CHS5, stronger effect = lower value 1.02 | S. cerevisiae deletion strains, locus YLR342W, strain FKS1 (second series), stronger effect = lower value 1.02 | S. cerevisiae deletion strains, locus YLR342W, strain FKS1, stronger effect = lower value 0.978 | S. cerevisiae deletion strains, locus YLR357W, strain rsc2, stronger effect = lower value 1.03 | S. cerevisiae deletion strains, locus YLR370C, strain arc18, stronger effect = lower value 0.977 | S. cerevisiae deletion strains, locus YLR371W, strain rom2, stronger effect = lower value 1.01 | S. cerevisiae deletion strains, locus YLR384C, strain iki3, stronger effect = lower value 0.975 | S. cerevisiae deletion strains, locus YLR418C, strain cdc73, stronger effect = lower value 1 | S. cerevisiae deletion strains, locus YML016C, strain PPZ1, stronger effect = lower value 0.998 | S. cerevisiae deletion strains, locus YML032C, strain rad52, stronger effect = lower value 0.988 | S. cerevisiae deletion strains, locus YML120C, strain ndi1, stronger effect = lower value 0.984 | S. cerevisiae deletion strains, locus YML124C, strain tub3, stronger effect = lower value 0.986 | S. cerevisiae deletion strains, locus YMR058W, strain fet3, stronger effect = lower value 1 | S. cerevisiae deletion strains, locus YMR078C, strain ctf18, stronger effect = lower value 1 | S. cerevisiae deletion strains, locus YMR125W, strain sto1, stronger effect = lower value 1 | S. cerevisiae deletion strains, locus YMR129W, stronger effect = lower value 0.974 | S. cerevisiae deletion strains, locus YMR205C, strain PFK2, stronger effect = lower value 0.975 | S. cerevisiae deletion strains, locus YMR223W, strain ubp8, stronger effect = lower value 1 | S. cerevisiae deletion strains, locus YMR231W, strain pep5, stronger effect = lower value 1 | S. cerevisiae deletion strains, locus YMR307W, strain GAS1, stronger effect = lower value 1.04 | S. cerevisiae deletion strains, locus YNL067W, strain RPL9B, stronger effect = lower value 1 | S. cerevisiae deletion strains, locus YNL071W, strain lat1, stronger effect = lower value 0.979 | S. cerevisiae deletion strains, locus YNL183C, strain NPR1, stronger effect = lower value 0.96 | S. cerevisiae deletion strains, locus YNL209W, strain ssb2, stronger effect = lower value 1 | S. cerevisiae deletion strains, locus YNL233W, strain BNI4, stronger effect = lower value 0.995 | S. cerevisiae deletion strains, locus YNL248C, strain rpa49, stronger effect = lower value 0.926 | S. cerevisiae deletion strains, locus YNL250W, strain rad50, stronger effect = lower value 1.01 | S. cerevisiae deletion strains, locus YNL271C, strain bni1, stronger effect = lower value 0.984 | S. cerevisiae deletion strains, locus YNL298W, strain CLA4, stronger effect = lower value 0.992 | S. cerevisiae deletion strains, locus YNL307C, strain MCK1, stronger effect = lower value 0.988 | S. cerevisiae deletion strains, locus YNL322C, strain KRE1 (second series), stronger effect = lower value 0.98 | S. cerevisiae deletion strains, locus YNL322C, strain KRE1, stronger effect = lower value 1.01 | S. cerevisiae deletion strains, locus YNR049C, strain mso1, stronger effect = lower value 0.985 | S. cerevisiae deletion strains, locus YNR052C, strain pop2, stronger effect = lower value 0.985 | S. cerevisiae deletion strains, locus YOL012C, strain htz1 1.39 | S. cerevisiae deletion strains, locus YOL147C, strain pex11, stronger effect = lower value 0.973 | S. cerevisiae deletion strains, locus YOR001W, strain rrp6, stronger effect = lower value 0.956 | S. cerevisiae deletion strains, locus YOR061W, strain CKA2, stronger effect = lower value 1.02 | S. cerevisiae deletion strains, locus YOR069W, strain VPS5, stronger effect = lower value 1.01 | S. cerevisiae deletion strains, locus YOR070C, strain gyp1, stronger effect = lower value 0.99 | S. cerevisiae deletion strains, locus YOR080W, strain dia2, stronger effect = lower value 0.979 | S. cerevisiae deletion strains, locus YOR083W, strain WHI5, stronger effect = lower value 0.962 | S. cerevisiae deletion strains, locus YOR106W, strain vam3, stronger effect = lower value 0.967 | S. cerevisiae deletion strains, locus YOR136W, strain idh2, stronger effect = lower value 0.988 | S. cerevisiae deletion strains, locus YOR144C, strain elg1, stronger effect = lower value 0.996 | S. cerevisiae deletion strains, locus YOR184W, strain ser1, stronger effect = lower value 0.995 | S. cerevisiae deletion strains, locus YOR231W, strain MKK1, stronger effect = lower value 1.02 | S. cerevisiae deletion strains, locus YOR265W, strain rbl2, stronger effect = lower value 0.982 | S. cerevisiae deletion strains, locus YOR270C, strain vph1, stronger effect = lower value 1 | S. cerevisiae deletion strains, locus YOR290C, strain snf2, stronger effect = lower value 1 | S. cerevisiae deletion strains, locus YOR316C, strain cot1, stronger effect = lower value 0.987 | S. cerevisiae deletion strains, locus YPL051W, strain arl3, stronger effect = lower value 0.97 | S. cerevisiae deletion strains, locus YPL078C, strain atp4, stronger effect = lower value 0.974 | S. cerevisiae deletion strains, locus YPL106C, strain sse1, stronger effect = lower value 0.995 | S. cerevisiae deletion strains, locus YPL240C, strain hsp82, stronger effect = lower value 0.991 | S. cerevisiae deletion strains, locus YPL256C, strain CLN2, stronger effect = lower value 0.986 | S. cerevisiae deletion strains, locus YPR119W, strain clb2, stronger effect = lower value 0.994 | S. cerevisiae deletion strains, locus YPR141C, strain kar3, stronger effect = lower value 0.996 | S. cerevisiae deletion strains, locus YPR163C, strain tif3, stronger effect = lower value 0.981 | S. cerevisiae deletion strains, locus YPR167C, strain met16, stronger effect = lower value 1.01 | S. cerevisiae deletion strains, strain wtn01, stronger effect = lower value 0.963 | S. cerevisiae strains, strain wild type, stronger effect = lower value 1
